Each structure is given as a SMILES string. This is part of a sample that, as a whole, favours compounds with a hit. Of some 83,000 tested, about 20% had one in any assay.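 Cells were grown in 96-well plates and exposed to the test compound at a single concentration for 48 hours; results are reported as percent growth, with values below 10 considered active.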 Unmarked numbers belong to inactive results. Calls of active or inactive are those of the source.

Experiment in all cases: NCI-60 one-dose screen, 48 h (100 = growth as untreated, 0 = no growth, -100 = all killed)
Details in all cases: 10 µM

Test [1] deals with SK-MEL-2 melanoma.
The subject of test [2] is EKVX NSCLC.
The subject of test [3] is SN12C renal.
The subject of test [4] is TK-10 renal.
Test [5] concerns ACHN renal.
Test [6] relates to CAKI-1 renal.
Test [7] relates to A498 renal.
Test [8] has as its system CCRF-CEM leukemia.
The subject of test [9] is MOLT-4 leukemia.
For test [10], the system named is UO-31 renal.

As to `O=C(COc1ccc(Cl)cc1Cl)Oc1coc(CSc2nc3ccccc3s2)cc1=O`, the growth in test [1] was 94.5%; in test [2], 106%; in test [3], 92.3%; in [4] it was 107%; in test [5], 101%; in [6], 101%. Further, the figures for the growth in test [7], in [8] and in test [9] were -21.3% (active), 88.7% and 86.4%, respectively.
As for `CCOC(=O)c1c(C(F)(F)F)n([O-])c2ccc(OC)cc2[n+]1=O`, the growth in test [1] was 46.4%; in test [2], 9.51% (active); in test [3], 22.6%; in test [4], 49.8%; in test [5], 32.1%; in test [7] it was 50.8%. The growth in [8] is 5.58% (active); in test [9], 5.77% (active).
For the compound `CCCCCC(CCC)COC(=O)c1ccc(OC)cc1` (stereo unspecified), the growth in [1] is 96%; in [2], 100%; in [10], 85.8%; in test [4], 95.6%; in test [5], 106%; in [6], 92.3%. Moreover, the growth is 109% in test [7], 75.3% in test [8] and 100% in [9].
As for `Cc1cc(=O)oc2cc(OCc3cn(CC(O)CO)nn3)ccc12` (stereo unspecified), the growth is 115% in test [1]; 97% in [2]; 102% in [3]; 105% in [4]; 105% in test [5]; 109% in [6]. Also, the values for the growth in test [7], in [8] and in [9] were -3.54% (active), 92.5% and 98.6%, respectively.
Turning to `CC(=O)OC1Oc2ccccc2-c2oc(=O)c(-c3ccc(F)cc3)cc21` (stereo unspecified), the growth in test [1] was 86.2%; in test [2], 34.2%; in test [3], 88.3%; in [4], 92.9%; in test [5] it was 104%; in test [6], 93.1%. In addition, the growth was -16.1% (active) in test [7], 91.5% in [8] and 88.6% in [9].
As to `O=C(N/N=c1/ccoc2cccnc12)N1CCN(c2ncccn2)CC1`, the growth in test [1] is 11.8%; in test [2], 17.4%; in test [10], 24.8%; in test [4], 27.4%; in test [5] it was 25.1%; in [6], 26%. In addition, the growth in [7] is 45.3%; in test [8], 30.5%; in test [9], 8.23% (active).
With `S=c1c2ncccc2c(-c2ccccn2)nn1Cc1ccccn1`, the growth was 92.1% in [1]; 99.3% in test [2]; 82.2% in test [10]; 99.5% in [4]; 104% in test [5]; 92.1% in [6]. In addition, the growth in test [7] was 134%; in test [8], 84.2%; in test [9] it was 93.3%.
Turning to `N#Cc1ccc(-n2cnc(NC(=O)[C@H]3CCN(C#N)C3)c2)cc1`, the growth in test [1] is -31.7% (active); in test [2] it was 20.4%; in test [10] it was 18.6%; in [4], 21.1%; in test [5] it was 11.8%; in test [6] it was 34.9%. Further, the growth in [7] is -18.4% (active); in [8] it was 12.3%; in test [9] it was 9.28% (active).
Consider `CCOC(=O)Nc1ccc2c(c1)C(=O)N(CCOC)c1ccccc1O2`, for which the growth in test [1] was 39.9%; in test [2], 45.4%; in [10] it was 62.2%; in [4] it was 58.7%; in test [5] it was 48.1%; in test [6], 38.7%. Besides, the growth in test [7] is 4.67% (active); in test [8], 20.6%; in test [9], 35%.
As to `C[C@@H]1C(=O)N(C[C@H](Cc2ccccc2)NC(=O)OCc2ccccc2)[C@]1(Cc1ccccc1)C(=O)OCc1ccccc1`, the growth is 42.9% in test [1]; 34% in [2]; 16.4% in test [10]; 29.1% in test [4]; 32.2% in test [5]; 32.2% in test [6]. Moreover, the growth in test [7] was 37.7%; in test [8], 52.6%; in test [9] it was -0.259% (active).
Consider `O=[N+]([O-])c1ccc(Br)o1`, for which the growth is 94.4% in test [1]; 101% in test [2]; 90% in test [10]; 96.4% in [4]; 100% in test [5]; 98.3% in test [6]. Moreover, the growth in test [7] was 102%; in test [8], 114%; in [9] it was 106%.
Regarding `O=C(Nc1cccc(Cl)c1)OCC(COC(=O)Nc1cccc(Cl)c1)(COC(=O)Nc1cccc(Cl)c1)[N+](=O)[O-]`, the growth in [1] was 49.7%; in test [2] it was 28.3%; in test [10], 30.9%; in test [4], 53.7%; in test [5], 39.8%; in test [6], 49.8%. Further, the growth in test [7] is 21.1%; in test [8], 21.4%; in test [9] it was 4.15% (active).
Regarding `NC(=O)C1CCCN(Cc2c[nH]c3ccccc23)C1` (stereo unspecified), the growth in test [1] is 86.5%; in test [2], 99.9%; in test [10], 75.4%; in test [4], 93.7%; in [5] it was 103%; in test [6] it was 94.4%. Also, the growth in test [7] is 81%; in [8], 106%; in test [9] it was 99.2%.
Turning to `COc1ccc(/C(=C/c2cc(OC)c(OC)cc2[N+](=O)[O-])C(=O)O)cc1`, the growth was 107% in [1]; 105% in [2]; 83% in [10]; 118% in test [4]; 108% in test [5]; 96.1% in [6]. Also, the growth in [7] was 105%; in [8], 98.6%; in [9], 103%.
For `Clc1cc(Cl)c(OCCCCCCN2CCNCC2)c(Cl)c1`, the growth in [1] is 65.2%; in [2] it was 63.3%; in [10], 73.2%; in [4] it was 65.9%; in [5] it was 47.2%; in test [6] it was 32.3%. In addition, the growth was 48.1% in [7], 10.7% in [8] and -9.72% (active) in [9].
Turning to `Cc1c(C(=O)N[C@H](CO)Cc2ccccc2)[nH]c2ccc(Cl)cc2c1=O`, the growth in test [1] was 95.7%; in [2] it was 94.4%; in test [10], 98.2%; in test [4], 94.5%; in test [5], 101%; in test [6] it was 94.8%. Moreover, the figures for the growth in test [7], in test [8] and in test [9] were 98%, 94.8% and 92.2%, respectively.
With `C[N+]1=C(/C=C/c2ccc(I)cc2)C(C)(C)c2ccccc21`, the growth in test [1] is 95.6%; in [2], 91.5%; in [10], 83.5%; in [4], 89.2%; in test [5] it was 94.7%; in test [6], 94.4%. The growth was 104% in [7], 2.26% (active) in test [8] and 8.77% (active) in [9].
Consider `CC(=O)/C(=C\c1ccc(Cl)cc1)c1ccccc1`, for which the growth in test [1] was 39.3%; in test [2], 32.9%; in [10], 52.2%; in test [4], 57.1%; in test [5], 29.6%; in test [6], 15.6%. The growth in [7] was 15.7%; in test [8], 11.1%; in test [9] it was 11.9%.

These data come from PubChem BioAssay (NCI).
